# Assay results reported in PubChem BioAssay AID624331 (National Center for Advancing Translational Sciences (NCATS), 2012).
# Inconclusive results are not listed. Entries that show only a call come without a potency. Active and inactive are the calls of the source. Calls come from the whole dose curve; as a rule, active = well fitted activation curve with a large enough effect; inconclusive = small, poorly fitted or top-dose-only effect; inactive = no such curve, though single readings can be large or run the other way.
# Test: qHTS assay for re-activators of p53 using a Luc reporter: Hit Validation with no p53 Expressed
# Settings: p53-null cells, luciferase reporter counter-screen; series mostly up to 46.1 µM
# How it was run: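 Counter-screen of primary hits in a cell line not transfected with p53, in Opti-MEM with 10% FBS; compounds at several concentrations (10 mM stock, 1:5; top 46.1 µM in well), 24 h at 37 deg C, 5% CO2. Luminescence read after 10 min with Amplite reagent.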
row,SMILES,Potency
1,COc1cc(/C=N/Nc2nc3ccccc3s2)ccc1OC(=O)c1ccccc1F,inactive
2,O=C(COC(=O)c1cn(-c2ccccc2)nc1-c1ccc(F)cc1)Nc1ncc(Cl)cc1Cl,inactive
3,COc1ccc(C2SCCN2C(=S)Nc2ccc(Cl)cc2)cc1 (stereo not given),inactive
4,Cc1occc1C(=O)NN=C1C2CC3CC(C2)CC1C3,inactive
5,O=C(NC(=S)Nc1nc2ccccc2s1)c1ccco1,inactive
6,CCOC(=O)N(Cc1ccccc1)C(C(=O)O)C(C(=O)O)N(Cc1ccccc1)C(=O)OCC (stereo not given),inactive
7,CCc1nnc(NC(=O)/C=C/c2ccco2)s1,inactive
8,Oc1ccccc1-c1cc(-c2ccc3c(c2)OCCO3)n[nH]1,inactive
9,Cc1ccc(C(=O)Nc2ccn(C)n2)cc1,inactive
10,CCOC(=O)N/N=C\c1ccc(C)s1,inactive
11,COc1ccc(-n2nc([N+](=O)[O-])c(=NCc3ccco3)n2O)cc1,inactive
12,Cc1ccccc1-c1noc(N)c1C#N,inactive
13,O=C(Nc1ccc(OC(F)(F)F)cc1)c1cnc2n(c1=O)CCS2,inactive
14,c1ccc2sc(-c3ccc4c(c3)OCO4)nc2c1,inactive
15,O=C(Nc1nnc(-c2cccs2)o1)c1cccc(Oc2ccccc2)c1,inactive
16,Cc1ccc(NC(CC(=O)c2ccccc2)c2ccc(F)cc2)cc1 (stereo not given),inactive
17,Cc1csc(NC(=O)/C=C/c2ccc(C)o2)n1,inactive
18,Cc1cccc(C)c1NC(=O)CC(NCc1ccco1)C(=O)O (stereo not given),inactive
19,Cc1ccc(C2=CC(c3ccc(N(C)C)cc3)n3nnnc3N2)cc1 (stereo not given),inactive
20,CCN(Cc1ccccc1)C(=O)CN1C(=S)NC(C)(C)CC1C (stereo not given),inactive
